Screening results (PubChem BioAssay)
TrxR1 substrate – qHTS Assay for Substrates of Mammalian Selenoprotein Thioredoxin Reductase 1 (TrxR1): qHTS; hit rate 0.01% among 390,000; AID 588456, 2011; purified TrxR1 substrate turnover, NADPH consumption readout; Thioredoxin reductase 1, cytoplasmic (Rattus norvegicus), O89049; Potency, µM (highest dose often 114 µM), for the others: at the top dose activity change, negative = substrate turnover; also: % is scaled to controls: 0 for no effect and ±100 for the full control effect; nearly all actives have a fitted effect of over 50% in size
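Rat TrxR1, dispensed at 90 nM, was prereduced with 400 uM NADPH (final) for 5 min at ~22 deg C, then incubated with compound 15 min before 400 uM selenite. A first-read NADPH fluorescence drop versus no-compound background flagged substrates.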
GLP1R inv ag – qHTS of GLP-1 Receptor Inverse Agonists (Inhibition Mode) | Glucagon-like peptide 1 receptor (Homo sapiens), P43220 | HEK293 GLP-1R CRE-luciferase, luminescence, 24 h; GLP-1R form is constitutively active | Potency, µM (highest dose often 38.3 µM), for the others: at the top dose activity change, negative = inhibition, most hits filed as inhibitors | hit rate 1.6% among 410,000 | AID 624417, 2012; also: % is scaled to controls: 0 for no effect and ±100 for the full control effect; nearly all actives have a fitted effect of over 55% in size
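Constitutively active GLP-1R drives a cAMP-responsive luciferase in stably transfected HEK293 cells; test compounds are added after overnight (12 h) attachment and left 24 hr, and signal loss in luminescence marks inhibition.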
rTrxR1 inhibitor – qHTS Assay for Inhibitors of Mammalian Selenoprotein Thioredoxin Reductase 1 (TrxR1): qHTS | recombinant rTrxR1, NADPH fluorescence consumption, selenite substrate | Thioredoxin reductase 1, cytoplasmic (Rattus norvegicus), O89049 | Potency, µM (titrated, usually from 114 µM), for the others: at the highest dose activity change, negative = inhibition, hits mostly inhibitors | hit rate 1% among 390,000 | AID 588453, 2011; also: % is scaled to controls: 0 for no effect and ±100 for the full control effect; nearly all actives have a fitted effect of over 65% in size
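Rat TrxR1 (90 nM in the dispensed reagent) was pre-reduced with 400 uM NADPH for 5 min at room temperature, then incubated with compound for 15 min. After 400 uM selenite was added, NADPH fluorescence (Ex 340/Em 450 nm) was followed for 8 min.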
GLP1R ag – qHTS of GLP-1 Receptor Agonists. hit rate 0.007% among 380,000. HEK293 GLP-1R CRE-luciferase, luminescence, 4-6 h; cells express a hypersensitive GLP-1R form. Glucagon-like peptide 1 receptor (Homo sapiens), P43220. AID 624172, 2012. Potency, µM (top dose mostly 45.6 µM), for the others: at the highest dose activation, hits mostly activators; also: % of control where 0% means no effect
HEK293 tox – qHTS of GLP-1 Receptor Inverse Agonists: Cytotox Screen; HEK293 cAMP-luciferase reporter cells, luminescence, 24 h; Potency, µM (series often up to 38.3 µM), without a hit: at the top dose activity change, negative = inhibition, actives largely listed as inhibitors; hit rate 0.13% among 410,000;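 also: loss of luciferase light is scored as toxicity; % is scaled to controls: 0 for no effect and ±100 for the full control effect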
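Cells in DMEM/10% Nu serum/1% pen-strep, 1536-well format. Pre-incubated 12 h, dosed with 23 nL compound, incubated a further 24 h. Luciferase detection, 12 min at room temp, luminescence.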
IDH1 R132H inh – qHTS for Inhibitors of mutant isocitrate dehydrogenase 1 (IDH1): qHTS | hit rate 0.093% among 390,000 | IDH1-R132H enzyme, NADPH consumption, diaphorase/resazurin fluorescence | Potency, µM (doses to about 76.6 µM), inactives show top-dose activity change, negative = inhibition, actives largely listed as inhibitors; also: % is scaled to controls: 0 for no effect and ±100 for the full control effect; nearly all actives have a fitted effect of over 65% in size
Target sequence (O75874 whole entry R132H, stated change not applied): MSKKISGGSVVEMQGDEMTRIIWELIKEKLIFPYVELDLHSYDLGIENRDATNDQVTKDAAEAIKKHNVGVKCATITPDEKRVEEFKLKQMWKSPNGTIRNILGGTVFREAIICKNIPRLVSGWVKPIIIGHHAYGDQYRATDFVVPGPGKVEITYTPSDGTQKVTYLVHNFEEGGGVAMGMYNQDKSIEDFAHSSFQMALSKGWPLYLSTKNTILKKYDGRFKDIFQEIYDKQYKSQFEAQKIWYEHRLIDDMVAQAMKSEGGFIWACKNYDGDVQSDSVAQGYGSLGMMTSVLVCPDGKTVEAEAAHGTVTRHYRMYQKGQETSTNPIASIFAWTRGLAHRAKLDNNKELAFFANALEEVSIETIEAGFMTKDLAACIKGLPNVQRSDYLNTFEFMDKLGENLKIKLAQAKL
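IDH1-R132H (0.5 ug/mL dispensed) in pH 7.5 Tris buffer was preincubated 30 min with compound, then given a substrate mix of 0.016 mM NADPH and 2 mM alpha-KG for 80 min at room temperature; remaining NADPH was read by diaphorase/resazurin fluorescence.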
An asterisk follows results filed as active; i = inactive; ? = inconclusive; . = no result shown; [ ] = another dose, or the depositor's remark. A selection: hits, their analogues and other compounds. The true share with any hit is near 2.7%. Calls follow the shape of the dose curve; as a rule, active = well fitted curve in the direction sought with a large enough effect; inconclusive = small, poorly fitted or top-dose-only effect, or another doubt; inactive = no such curve, though single readings can be large; an effect the other way counts as inactive or inconclusive. Potency is read from the fitted curve at half-maximal effect.

SMILES | TrxR1 substrate | GLP1R inv ag | rTrxR1 inhibitor | GLP1R ag | HEK293 tox | IDH1 R132H inh
CCc1ccc(CNCc2c(C(=O)O)c(C)n(Cc3c(F)cccc3Cl)c2C)cc1 | -6% | -8% | -2% | . | -6% | -25%
COc1cccc(NS(=O)(=O)c2cc(-c3cnc(C4CC4)o3)ccc2C)c1 | -4%[57.1 µM] | ? | 8%[57.1 µM] | . | -41% | 10%
Cc1ccc(C(=O)N(CCCN(C)C)c2nc3ccc(Cl)cc3s2)cc1C | -1% | 6.3µM* | 2% | 17% | ? | 8%
O=C1CCCCc2sc(Br)c([N+](=O)[O-])c2N1 | 9%[57.1 µM] | 40% | 10µM* | 0% | 4% | -7%
COc1cccc(C(=O)Oc2c(Br)cc(Br)cc2/C=N/NC(=O)c2cc(C)[nH]n2)c1 | -4%[57.1 µM] | 6.3µM* | -2%[57.1 µM] | 0% | -1% | -2%
O=C(CCl)N1CCN2C(=O)c3ccccc3C12c1ccc(Cl)cc1 (stereo unspecified) | 11%[57.1 µM] | ? | 5µM* | -1% | 11% | -26%
O=C(Nc1cccc(F)c1)c1ccc(-c2ccccc2)s1 | 6% | -1% | 10% | . | -18% | -1%
O=C(CSc1ccc(-c2ccco2)nn1)c1cccc([N+](=O)[O-])c1 | 8% | 7% | 16µM* | -1% | 2%[1.53 µM] | 5%
Cc1ccccc1C(=O)NC1CC(C)(C)NC(C)(C)C1 | -12% | 0% | -12% | -7% | 2% | -6%
COc1cccc(CCN2CCC(CNS(=O)(=O)c3cc(-c4cc(C)no4)ccc3C)CC2)c1 | 4% | 4.5µM* | 28% | -9% | ? | -1%
CC(=O)[C@@]1(O)CC[C@H]2[C@H]3C[C@@H](C)C4=CC(=O)C=C[C@]4(C)[C@@]3(F)[C@@H](O)C[C@]21C | . | . | . | -4%[19.8 µM] | . | .
CN(C)S(=O)(=O)c1ccc(N2C(=O)CC2(/C=C/c2ccccc2)C(=O)NC2CCCC2)cc1 (stereo unspecified) | 1% | 6% | 9% | -3% | -4% | 4%
O=C(/C=C1\NC2(CCCC2)Cc2ccccc21)N1CCOCC1 | -4% | ? | 40µM* | -28% | 18% | 2%
Cc1ccc(Cl)cc1NC(=O)CN1C(=O)C(C)(C)c2cc(S(=O)(=O)N3CCCCC3)ccc21 | -4%[57.1 µM] | ? | 16%[57.1 µM] | . | 6% | 22%
C=C(C)COc1ccc(-c2[nH]ncc2-c2ccc(OC)cc2)c(O)c1 | 1% | 11µM* | 23% | 1% | -15% | 3%
O=C(CN1CCCN(Cc2ccccc2Cl)S1(=O)=O)NCc1ccccc1 | 5% | 4% | 13% | . | 3% | 12%
COc1ccc(S(=O)(=O)N2c3ccccc3OCC2C)cc1 (stereo unspecified) | 0% | ? | 22%[57.1 µM] | 25% | -21% | 8%
CC(C)(C)c1ccc(OCCCCCCN2CCNCC2)cc1 | -1%[57.1 µM] | 4µM* | 7%[57.1 µM] | 6% | ? | 0%
C[N+]1(C)CCC(OC(=O)CC(O)(c2ccccc2)C2CCCC2)C1 (stereo unspecified) | . | . | . | -4% | . | .
COc1ccc(-n2c(SCC(=O)Nc3ccccc3)nnc2-c2ccoc2C)cc1 | -10% | ? | -5%[57.1 µM] | 2% | 17% | 2%
CCOc1ccc(-c2cc(NC(=O)Nc3ccc(Cl)cc3)c(C(=O)OC)s2)cc1 | 18% | 13% | 17% | . | 0% | -5%
CN1CCN(C(CNS(=O)(=O)c2ccc([N+](=O)[O-])cc2)c2ccc(F)cc2)CC1 (stereo unspecified) | -12% | 11µM* | -19% | -12% | -1% | 4%
O=C(N/N=C\c1cccc(Cl)c1)c1ccc(Cn2cc(Br)c([N+](=O)[O-])n2)o1 | -9% | ? | -2% | -6% | -14% | 12%
CCc1ccccc1NC(=O)c1cnc2sc(N3CCOCC3)nn2c1=O | 11%[57.1 µM] | -9% | 25%[57.1 µM] | . | -8% | 12%
COc1ccc(CNS(=O)(=O)c2ccc(F)c(C(=O)Nc3c(C)cc(C)cc3C)c2)cc1 | 4%[57.1 µM] | 7% | 12%[57.1 µM] | . | -9% | 0%
SMILES | TrxR1 substrate | GLP1R inv ag | rTrxR1 inhibitor | GLP1R ag | HEK293 tox | IDH1 R132H inh
COc1ccc(C(=O)/C=C/c2ccc(N(C)C)cc2)c(OC)c1 | -2%[57.1 µM] | ? | -9%[57.1 µM] | ? | i | 4%
CCOC(=O)c1cc(-c2ccccc2)n(-c2cccc(C(=O)N(CC)c3ccccc3)c2)c1C | -4%[57.1 µM] | 3% | 13%[57.1 µM] | . | 3% | -1%
O=C(c1ccccc1)c1ccccc1C(=O)c1ccccc1 | -7%[57.1 µM] | 8.9µM* | 0% | 18% | 46% | 7%
CN(Cc1ccccc1)C(=O)CSc1nnc(-c2cccc(Cl)c2)o1 | 9% | 10µM* | 38% | . | 5% | .
CCc1ccc(CN2CCc3nc(N4CCN(CC)CC4)ncc3C2)cc1 | 1%[57.1 µM] | 5µM* | 5%[57.1 µM] | . | -2% | 27%
O=C(C=Cc1cccnc1)c1ccccc1 | -7% | ? | 28µM* | -6% | ? | 1%
COCC(=O)Oc1cc(-c2ccc(C)cc2C)c(OC(=O)COC)c(-c2ccc(C)cc2C)c1 | . | 2.5µM* | . | 1% | -17% | 12%
COc1ccc(NS(=O)(=O)c2cccc(NC(=O)c3ccc(S(=O)(=O)N4CCCCCC4)cc3)c2)cc1 | -13% | 7.9µM* | -6% | 1% | -5% | -1%
CCN1C(=O)[C@H]2[C@@H](c3ccc(C(F)(F)F)cc3)N[C@]3(CCCN(Cc4ccc(C)cc4)C3=O)[C@H]2C1=O | . | ? | . | -5% | 2% | 0%
FC(F)(F)c1nc(=S)c2ccccc2[nH]1 | -2% | 3% | 4.5µM* | -3% | -1% | 16%
CCOC(=O)c1sc(NC(=O)CSc2nnnn2-c2ccccc2)nc1C | -6% | 0% | -2% | -3% | -17% | 0%
CCN(CC)CCOC(=O)c1ccc(NC(=O)/C=C/c2cccs2)cc1 | -11% | ? | ? | 2% | -15% | 3%
Cc1ccc(C)n1-c1sccc1C(=O)O | -7% | -24% | 50µM* | -8% | ? | 7%
Cc1ccc(/C=C/C(=O)Nc2nccs2)o1 | -3% | 96% | 45µM* | 11% | 2% | 3%
CCOc1ccc(NC(=O)NCC2CCN(c3ccc(OC)cc3)C2)cc1 (stereo unspecified) | 7%[57.1 µM] | -19% | -9%[57.1 µM] | -9% | -7% | -6%
